# Assay results reported in publication PMC11062922 (Nature Chemical Biology, 2023).
# Read-outs that look alike come from different tables or passages of the source.
# Assays:
# PRKAA2 = conditions: read-out: apparent Kd, n = 1
# PRKD2 = conditions: read-out: apparent Kd, n = 1
substance,measurement,setting,value
Lestaurtinib,potency estimated from few doses,"PRKAA2; compound concentrations:100 nM and 1000 nM (sheet 'Lestaurtinib' of Supplementary Table 1),run:Lestaurtinib_02496_R2,Plate:MR013",0.598 µM
same,potency estimated from few doses,"PRKAA2; compound concentrations:100 nM and 1000 nM (sheet 'Lestaurtinib' of Supplementary Table 1),run:Lestaurtinib_02496_R3,Plate:MR013",0.785 µM
same,potency estimated from few doses,"PRKAA2; compound concentrations:100 nM and 1000 nM (sheet 'Lestaurtinib' of Supplementary Table 1),run:Lestaurtinib_02572_R1,Plate:MR015",0.617 µM
same,potency estimated from few doses,"PRKAA2; compound concentrations:100 nM and 1000 nM (sheet 'Lestaurtinib' of Supplementary Table 1),run:Lestaurtinib_02572_R2,Plate:MR015",1.33 µM
same,potency estimated from few doses,"PRKAA2; compound concentrations:100 nM and 1000 nM (sheet 'Lestaurtinib' of Supplementary Table 1),run:Lestaurtinib_02572_R3,Plate:MR015",1.4 µM
same,potency estimated from few doses,"PRKAA2; compound concentrations:100 nM and 1000 nM (sheet 'Lestaurtinib' of Supplementary Table 1),run:Lestaurtinib_02577_R2,Plate:MR016",1.21 µM
same,potency estimated from few doses,"PRKAA2; compound concentrations:100 nM and 1000 nM (sheet 'Lestaurtinib' of Supplementary Table 1),run:Lestaurtinib_02577_R3,Plate:MR016",0.924 µM
same,potency estimated from few doses,"PRKAA2; compound concentrations:100 nM and 1000 nM (sheet 'Lestaurtinib' of Supplementary Table 1),run:Lestaurtinib_02584_R1,Plate:MR017",1.41 µM
same,potency estimated from few doses,"PRKAA2; compound concentrations:100 nM and 1000 nM (sheet 'Lestaurtinib' of Supplementary Table 1),run:Lestaurtinib_02584_R3,Plate:MR017",1.53 µM
same,potency estimated from few doses,"PRKAA2; compound concentrations:100 nM and 1000 nM (sheet 'Lestaurtinib' of Supplementary Table 1),run:Lestaurtinib_02601_R1,Plate:MR018",0.805 µM
same,potency estimated from few doses,"PRKAA2; compound concentrations:100 nM and 1000 nM (sheet 'Lestaurtinib' of Supplementary Table 1),run:Lestaurtinib_02601_R2,Plate:MR018",0.71 µM
same,potency estimated from few doses,"PRKAA2; compound concentrations:100 nM and 1000 nM (sheet 'Lestaurtinib' of Supplementary Table 1),run:Lestaurtinib_02606_R2,Plate:MR019",0.749 µM
same,potency estimated from few doses,"PRKAA2; compound concentrations:100 nM and 1000 nM (sheet 'Lestaurtinib' of Supplementary Table 1),run:Lestaurtinib_02606_R3,Plate:MR019",0.736 µM
same,potency estimated from few doses,"PRKAA2; compound concentrations:100 nM and 1000 nM (sheet 'Lestaurtinib' of Supplementary Table 1),run:Lestaurtinib_02624_R1,Plate:MR020",0.849 µM
same,potency estimated from few doses,"PRKAA2; compound concentrations:100 nM and 1000 nM (sheet 'Lestaurtinib' of Supplementary Table 1),run:Lestaurtinib_02624_R2,Plate:MR020",0.711 µM
same,potency estimated from few doses,"PRKAA2; compound concentrations:100 nM and 1000 nM (sheet 'Lestaurtinib' of Supplementary Table 1),run:Lestaurtinib_02624_R3,Plate:MR020",0.877 µM
same,potency estimated from few doses,"PRKAA2; compound concentrations:100 nM and 1000 nM (sheet 'Lestaurtinib' of Supplementary Table 1),run:Lestaurtinib_02724_R2,Plate:MR021",0.803 µM
same,potency estimated from few doses,"PRKAA2; compound concentrations:100 nM and 1000 nM (sheet 'Lestaurtinib' of Supplementary Table 1),run:Lestaurtinib_02724_R3,Plate:MR021",0.946 µM
same,potency estimated from few doses,"PRKAA2; compound concentrations:100 nM and 1000 nM (sheet 'Lestaurtinib' of Supplementary Table 1),run:Lestaurtinib_02748_R1,Plate:MR024",0.752 µM
same,potency estimated from few doses,"PRKAA2; compound concentrations:100 nM and 1000 nM (sheet 'Lestaurtinib' of Supplementary Table 1),run:Lestaurtinib_02748_R3,Plate:MR024",0.559 µM
same,potency estimated from few doses,"PRKAA2; compound concentrations:100 nM and 1000 nM (sheet 'Lestaurtinib' of Supplementary Table 1),run:Lestaurtinib_02752_R2,Plate:MR025",0.851 µM
same,potency estimated from few doses,"PRKAA2; compound concentrations:100 nM and 1000 nM (sheet 'Lestaurtinib' of Supplementary Table 1),run:Lestaurtinib_02752_R3,Plate:MR025",0.786 µM
same,potency estimated from few doses,"PRKAA2; compound concentrations:100 nM and 1000 nM (sheet 'Lestaurtinib' of Supplementary Table 1),run:Lestaurtinib_02765_R1,Plate:MR026",0.911 µM
same,potency estimated from few doses,"PRKAA2; compound concentrations:100 nM and 1000 nM (sheet 'Lestaurtinib' of Supplementary Table 1),run:Lestaurtinib_02765_R2,Plate:MR026",0.741 µM
same,potency estimated from few doses,"PRKAA2; compound concentrations:100 nM and 1000 nM (sheet 'Lestaurtinib' of Supplementary Table 1),run:Lestaurtinib_02766_R1,Plate:MR027",0.782 µM
same,potency estimated from few doses,"PRKAA2; compound concentrations:100 nM and 1000 nM (sheet 'Lestaurtinib' of Supplementary Table 1),run:Lestaurtinib_02766_R2,Plate:MR027",0.0964 µM
same,potency estimated from few doses,"PRKAA2; compound concentrations:100 nM and 1000 nM (sheet 'Lestaurtinib' of Supplementary Table 1),run:Lestaurtinib_02766_R3,Plate:MR027",0.669 µM
same,potency estimated from few doses,"PRKAA2; compound concentrations:100 nM and 1000 nM (sheet 'Lestaurtinib' of Supplementary Table 1),run:Lestaurtinib_02768_R3,Plate:MR028",0.518 µM
same,potency estimated from few doses,"PRKAA2; compound concentrations:100 nM and 1000 nM (sheet 'Lestaurtinib' of Supplementary Table 1),run:Lestaurtinib_02795_R2,Plate:MR022",0.783 µM
same,potency estimated from few doses,"PRKAA2; compound concentrations:100 nM and 1000 nM (sheet 'Lestaurtinib' of Supplementary Table 1),run:Lestaurtinib_02795_R3,Plate:MR022",0.86 µM
same,potency estimated from few doses,"PRKAA2; compound concentrations:100 nM and 1000 nM (sheet 'Lestaurtinib' of Supplementary Table 1),run:Lestaurtinib_02802_R1,Plate:MR029",0.713 µM
same,potency estimated from few doses,"PRKAA2; compound concentrations:100 nM and 1000 nM (sheet 'Lestaurtinib' of Supplementary Table 1),run:Lestaurtinib_02802_R2,Plate:MR029",0.472 µM
same,potency estimated from few doses,"PRKAA2; compound concentrations:100 nM and 1000 nM (sheet 'Lestaurtinib' of Supplementary Table 1),run:Lestaurtinib_02802_R3,Plate:MR029",0.0749 µM
same,potency estimated from few doses,"PRKAA2; compound concentrations:100 nM and 1000 nM (sheet 'Lestaurtinib' of Supplementary Table 1),run:Lestaurtinib_02896_R2,Plate:MR030",1.8 µM
same,potency estimated from few doses,"PRKAA2; compound concentrations:100 nM and 1000 nM (sheet 'Lestaurtinib' of Supplementary Table 1),run:Lestaurtinib_02896_R3,Plate:MR030",0.761 µM
same,potency estimated from few doses,"PRKAA2; compound concentrations:100 nM and 1000 nM (sheet 'Lestaurtinib' of Supplementary Table 1),run:Lestaurtinib_03172_R1,Plate:MR031",0.796 µM
same,potency estimated from few doses,"PRKAA2; compound concentrations:100 nM and 1000 nM (sheet 'Lestaurtinib' of Supplementary Table 1),run:Lestaurtinib_03172_R2,Plate:MR031",0.564 µM
same,potency estimated from few doses,"PRKAA2; compound concentrations:100 nM and 1000 nM (sheet 'Lestaurtinib' of Supplementary Table 1),run:Lestaurtinib_03172_R3,Plate:MR031",0.696 µM
same,potency estimated from few doses,"PRKAA2; compound concentrations:100 nM and 1000 nM (sheet 'Lestaurtinib' of Supplementary Table 1),run:Lestaurtinib_03252_R1,Plate:MR032",1.21 µM
same,potency estimated from few doses,"PRKAA2; compound concentrations:100 nM and 1000 nM (sheet 'Lestaurtinib' of Supplementary Table 1),run:Lestaurtinib_03252_R2,Plate:MR032",0.0261 µM
same,potency estimated from few doses,"PRKD2; compound concentrations:100 nM and 1000 nM (sheet 'Lestaurtinib' of Supplementary Table 1),run:Lestaurtinib_02339_R1,Plate:MR001",0.0416 µM
same,potency estimated from few doses,"PRKD2; compound concentrations:100 nM and 1000 nM (sheet 'Lestaurtinib' of Supplementary Table 1),run:Lestaurtinib_02339_R3,Plate:MR001",0.0393 µM
